Screening results as filed in PubChem.
hcDAF12 agonist: activators of H. contortus DAF-12 nuclear receptor. activation, % at 6.8 µM. actives 1.4% (n = 370,000). AID 652067. HEK293 hcDAF-12 lit1-tk-luc reporter, luminescence; 0% DMSO, 100% Δ7-dafachronic acid;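 active means activation above the mean of all tested compounds plus 3 SD, cut at about 5.5% in these data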;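 further: 100% = response to 3 µM Δ7-dafachronic acid high control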
DAX1 inh-1: blocks DAX1 repression of SF-1 activated StAR promoter. HEK293T StAR-luciferase reporter, SF-1/DAX-1 repression relief. inhibition, % at 6.8 µM. actives 1.1% (n = 370,000);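 active means inhibition above the mean over all tested compounds plus 3 SD, cut at about 3.6% in these data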;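 further: 0% = DAX-1 cells with DMSO and 100% = cells lacking DAX-1 with DMSO; higher inhibition means more luminescence from relief of DAX-1 repression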
SMARCA2 activ: activators of SMARCA2 function; MG213 cells, MMTV-luciferase reporter, dexamethasone, overnight; activation, % at 9.1 µM; actives 1% (n = 370,000); in the data active means activation above about 7.8%;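 further: 0% = vehicle wells and 100% = reference activator wells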
DAX1 inh-2: NR0B1 (DAX1) inhibition. P51843. inhibition, % at 6.75 µM. AID 504766. HEK293 Gal4-DAX1 luciferase reporter, luminescence. actives 0.99% (n = 340,000);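 active means inhibition above the mean over all tested compounds plus 3 SD, cut at about 4.2% in these data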;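 further: 0% = DAX1-transfected cells with DMSO and 100% = empty-vector control cells with DMSO; inhibition shows as a rise in luminescence from relieved DAX1 repression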
Target sequence (P51843 207-470 limits assumed): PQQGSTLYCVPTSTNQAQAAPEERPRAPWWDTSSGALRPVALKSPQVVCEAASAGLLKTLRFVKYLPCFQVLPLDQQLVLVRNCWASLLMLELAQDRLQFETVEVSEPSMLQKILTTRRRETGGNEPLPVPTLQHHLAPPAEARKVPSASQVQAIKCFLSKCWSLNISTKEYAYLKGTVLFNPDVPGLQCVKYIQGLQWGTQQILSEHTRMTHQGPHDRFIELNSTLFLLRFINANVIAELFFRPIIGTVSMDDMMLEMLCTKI
ssDAF12 agonist: activates DAF-12 receptor from parasite S. stercoralis. HEK293 ssDAF-12/GRIP1 lit1-tk-luc reporter, luminescence; % of 3 µM dafachronic acid response. activation, % at 6.8 µM. actives 1% (n = 370,000). AID 652126;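 active means activation above the mean over all tested compounds plus 3 SD, cut at about 0.9% in these data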;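 further: 0% = DMSO-only wells and 100% = 3 µM delta7-dafachronic acid wells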
hgDAF-12 ag: hgDAF-12 agonism, primary luciferase screen; HEK293 GAL4-hgDAF12 UAS-luciferase reporter, agonist luminescence; normalized to butyrate control; activation, % at 6.8 µM; actives 1.8% (n = 370,000); AID 687014;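 active means activation above a cutoff set at the mean of all screened compounds plus 3 SD, cut at about 10% in these data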;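 further: 0% = DMSO wells and 100% = sodium butyrate wells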
An asterisk follows results filed as active; . = no result given. Compounds with a hit are over-represented: about 4.8% of the library has one in this group of screens.

SMILES	hcDAF12 agonist	DAX1 inh-1	SMARCA2 activ	DAX1 inh-2	ssDAF12 agonist	hgDAF-12 ag
Cc1onc(-c2c(F)cccc2Cl)c1C(=O)N=C(N)N1CC(C)OC(C)C1 (stereo not drawn)	-0.6	-0.5	-2.1	-0.4	-1.4	-0.4
CC(=O)N1CCN(c2ccc(NC(=O)c3ccco3)cc2)CC1	4.7	0.7	2.8	1.6	1.9*	8.6
Cc1ccc(N2CCN(C(=O)C(=O)c3cccc([N+](=O)[O-])c3)CC2)cc1	-1.3	-0.6	-3.7	.	-0.9	-4.7
O=S1(=O)CCC(NCC2CCCO2)C1 (stereo not drawn)	-1.2	-0.5	-0.2	7.4*	-1.6	-1.4
Cc1nc2ccccc2c(=O)n1NC(=O)C1CCC(C(C)(C)C)CC1 (stereo not drawn)	1.1	-0.5	-0.1	0.3	-1.4	-0.5
CCSc1nnc(-c2ccc(OC)cc2)o1	0.9	1.0	5.5	0.8	-0.6	12.2*
COc1ccc2[nH]c(-c3ccccc3)cc2c1	6.1*	1.5	3.4	4.2*	-0.3	9.0
S=C(c1ccc(-c2ccccc2Cl)o1)N1CCCCC1	2.7	3.0	-1.1	1.5	0.7	11.7*
CC1CCCCC1NC(=O)c1cccc(N2C(=O)C3C4C=CC(C4)C3C2=O)c1 (stereo not drawn)	-3.6	-4.8	-3.3	-1.8	-1.8	-4.2
Cc1cccc(NC(=O)C2CCN(S(=O)(=O)c3c(C)c(C)cc(C)c3C)CC2)n1	-3.2	-3.2	-2.0	-2.0	-1.9	-3.1
CCc1ccc(C(N)=S)cc1	1.1	-0.7	-4.0	-0.7	-0.1	3.2
O=S(=O)(Nc1nccs1)c1cnc(Cl)c(Br)c1	4.7	1.5	-4.1	0.6	-0.7	0.4
Cc1noc(NS(=O)(=O)c2ccc(N/C=C\C(=O)c3ccc(Br)cc3)cc2)c1C	1.0	0.8	1.0	1.8	0.0	2.1
Cc1ccc(C2=NN(CC(=O)NCc3cccs3)C(=O)CC2)cc1	-1.1	-0.8	-1.9	5.4*	-1.5	-0.7
CC(=O)N1N=C(c2ccc(C)cc2)CC1c1ccc2c(c1)OCO2 (stereo not drawn)	6.1*	1.4	4.4	3.0	-0.4	9.4
CSCCC(NC(N)=O)C(=O)Nc1cccc(C#N)c1 (stereo not drawn)	-0.5	0.0	0.7	5.1*	-1.8	3.7
CC(c1c[nH]c2ccccc12)c1c[nH]c2ccc(Br)cc12 (stereo not drawn)	5.6*	-0.9	-0.5	.	0.2	4.1
O=C1N=C(O)CN1/N=C/c1ccc(-c2ccc([N+](=O)[O-])cc2)o1	1.3	-2.6	-2.6	-0.9	-0.6	0.7
Cc1cc(SCC(=O)c2cc3ccccc3o2)nc2ccccc12	4.8	1.3	4.5	-0.2	1.1*	4.3
c1cc(SSc2ccncc2)ccn1	-0.8	-0.2	-1.1	0.1	-0.5	0.0
CCc1nc2ccc(C(=O)NCc3ccc(OC)cc3)cn2c1N(CCC(C)C)CCN(C)C	1.8	1.2	-3.9	.	1.2*	1.4
O=C(CSc1nnc(SCc2cccc3ccccc23)s1)N/N=C/c1c[nH]c2ccccc12	0.9	-0.2	-6.2	-0.2	1.4*	1.5
O=C1C(C=NCc2cccnc2)=C(O)c2ccccc21	4.8	3.3	5.2	3.9	0.3	12.1*
Cc1ccsc1C(=O)OCC(=O)NC1CCCCC1	3.3	2.8	1.5	2.5	0.1	10.8*
CC(C)(C)n1ncc2c(=O)n(CC(=O)Nc3ccc(Cl)cc3)cnc21	-1.6	-0.4	-1.3	-0.2	-1.1	-0.1
SMILES	hcDAF12 agonist	DAX1 inh-1	SMARCA2 activ	DAX1 inh-2	ssDAF12 agonist	hgDAF-12 ag
Cc1nc(/C(N)=N/OC(=O)c2c(-c3ccccc3Cl)noc2C)cs1	0.1	0.3	-0.6	5.9*	-1.6	-2.6
O=C(CC1(CC2=NS(=O)(=O)c3ccccc3N2)CCCC1)NCCc1ccccc1	-0.7	-0.8	-1.1	-0.8	-0.4	-2.0
CC(=O)NC(CC(=O)NCCN1C(=O)S/C(=C\c2ccccc2)C1=O)c1ccccc1 (stereo not drawn)	1.8	0.0	-1.9	1.8	-1.4	1.5
Cc1cccc(OCC(=O)Nc2ccc(C(=O)Nc3ccccc3C(=O)O)cc2)c1	-0.1	1.1	-3.9	-0.6	-0.4	-5.1
CSc1ccccc1C(=O)NCCOc1ccccc1C	-2.0	-0.7	-3.4	-1.6	-1.6	-0.7
COc1ccc2nc(NNC(=O)C3COc4ccccc4O3)sc2c1 (stereo not drawn)	6.2*	0.4	-1.7	0.1	1.3*	6.2
CC(=O)NCc1ccc(C(=O)CN2C(=O)NC3(CCCCC3C)C2=O)s1 (stereo not drawn)	0.7	-0.3	1.0	-0.2	-1.0	12.4*
COc1ccc(NC(=O)c2cc3ccccc3oc2=O)c(OC)c1	4.6	1.4	7.5	2.0	0.4	11.0*
Cc1ccc(C)c(N(C)C(=O)COc2cc(=O)n(C)c3ccccc23)c1	-2.0	1.0	3.7	4.8*	-0.8	-2.7
CC1CCN(Cc2ccc(NC(=O)CC3Oc4ccccc4NC3=O)cc2)CC1 (stereo not drawn)	2.5	-0.4	-1.2	6.2*	0.0	1.3
Clc1ccc(Nc2nc3cccnc3s2)cc1	3.8	1.4	1.4	1.8	-0.5	11.1*
O=C(c1coc2ccc(O)cc12)C1CC1	-1.2	0.1	1.8	0.0	-0.6	2.1
Cc1cc(OCCN2CCCC2)ccc1[N+](=O)[O-]	-1.2	0.2	3.0	-0.7	1.1*	0.6
CCOC(=O)CSc1nc2cc(OCC)ccc2cc1C#N	1.9	2.3	6.8	1.4	-0.2	11.2*
O=C(CSc1nnc(SCc2ccc(Cl)cc2)s1)N/N=C/c1c[nH]c2ccccc12	5.6*	0.1	-2.5	3.0	0.6	-2.9
O=C(NC(=S)Nc1ccc(N2CCCCC2)cc1)c1ccco1	4.9	3.3	-1.4	2.8	-0.2	12.8*
O=c1c2ccccc2nc(-c2ccc(Cl)cc2)n1C1CCS(=O)(=O)C1 (stereo not drawn)	0.7	-0.7	-2.8	-0.4	-1.2	1.4
Cc1ccc(C(=O)N/N=C/c2ccc(-c3cccc(Cl)c3)o2)cn1	3.6	-0.1	-3.2	1.7	-0.2	1.2
Cc1cc(O)ccc1Nc1nc(-c2cccnc2)cs1	2.1	1.7	0.5	0.6	-0.4	11.8*
O=C(CCC(=O)N1CCN(c2ccccn2)CC1)c1ccc(Cl)s1	0.7	0.6	-0.9	-0.1	-1.2	6.4
CNC(=O)c1ncnnc1N(C)C(=O)NCc1ccccc1	-0.2	-0.2	-1.6	9.6*	-0.9	0.3
CCc1ccc(-c2ccc(C(=O)C(F)(F)F)[nH]2)cc1	3.2	2.4	1.3	2.4	-0.2	12.6*
